PubChem BioAssay
Values joined by “and” are separate entries in the source; they are usually repeats but may differ in a detail not shown here. Equal entries are not always repeated. Active and inactive are the calls of the source.

What was measured:
[1] = target: Albumin (Bos taurus) (UniProt P02769); test: bovine serum albumin binders on microarray, profiling panel, artefact control for SMM control protein annotation, biochemical, small-molecule microarray, Alexa647 label, 635/667 nm fluorescence (AID 1118); details: BSA-A647 binding, fluorescence 635 nm, higher = more signal;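 also: score merges 667 nm emission intensity and signal-to-noise per printed compound spot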
[2] = small-molecule microarray binders of probe aXIP, primary screen, biochemical, NeuroSMM set, 635/667 nm fluorescence (AID 1119); details: higher = more signal, called active from +8 up or from −8 down;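 also: probe is the protein aXip251-270 applied at 1 µg/mL to compound-printed slides; binding of probe to printed compounds measured as 667 nm fluorescence plus signal to noise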
[3] = small-molecule binders of probe aNOTCH3, primary screen, biochemical, small-molecule microarray, 635/667 nm fluorescence (AID 1120); details: higher = more signal;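 also: probe is a biotin-tagged antibody raised against NOTCH3 rather than NOTCH3 protein; score merges spot fluorescence near 667 nm with spot signal to noise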
[4] = small-molecule binders of probe aNOTCH2, primary screen, biochemical, small-molecule microarray, 635/667 nm fluorescence (AID 1121); details: higher = more signal;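 also: score merges feature fluorescence read at 667 nm with its signal to noise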
[5] = target: Carbonic anhydrase 2 (Homo sapiens) (UniProt P00918); test: CAII small-molecule binders, profiling panel, biochemical, small-molecule microarray, Alexa647-labelled CAII (AID 1122); details: CAII-A647 binding fluorescence, higher = more signal
[6] = COS7 lysate on small-molecule microarray, probe aHis, 635 nm (AID 1123); details: COS7 cell lysate, fluorescence, higher = more signal;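 also: z-score combines 667nm fluorescence intensity with signal-to-noise per printed compound spot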
[7] = compound binding in COS7 lysate, probe aLAP1, primary screen, cell lysate, small-molecule microarray (AID 1124); details: probe aLAP1, fluorescence, higher = more signal;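 also: lysate comes from COS7 cells expressing LAP1 and is applied at 0.3 µg/mL; score merges spot fluorescence near 667 nm with signal-to-noise over triplicate slides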
[8] = tested on: Sam68 (KHDRBS1); test: Sam68 small-molecule binders, primary screen, biochemical, small-molecule microarray, 635 nm fluorescence (AID 1125); details: small-molecule microarray binding, higher = more signal;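 also: score merges 667 nm channel intensity with signal to noise over triplicate slides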
[9] = tested on: Chordin-like protein 2 (CHRDL2); test: CHRDL2 small-molecule binders, primary screen, biochemical, small-molecule microarray, 635 nm fluorescence (AID 1126); details: small-molecule microarray binding, fluorescence 635 nm; higher = more signal;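 also: printed compound slides probed with Chrdl2 protein at 4 µg/mL for 1 h at 4 C; score merges 667 nm emission intensity with signal to noise over three replicate slides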
[10] = target: Concanavalin-A (Canavalia ensiformis) (UniProt P02866); test: ConA small-molecule binders, primary screen, artefact control for SMM control protein annotation, biochemical, small-molecule microarray, Alexa647 label, 635 nm (AID 1127); details: ConA-A647 binding fluorescence, higher = more signal;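 also: z combines 667 nm emission intensity with signal-to-noise across three replicate slides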
Concanavalin-A (Canavalia ensiformis), sequence (P02866 whole entry, looked up): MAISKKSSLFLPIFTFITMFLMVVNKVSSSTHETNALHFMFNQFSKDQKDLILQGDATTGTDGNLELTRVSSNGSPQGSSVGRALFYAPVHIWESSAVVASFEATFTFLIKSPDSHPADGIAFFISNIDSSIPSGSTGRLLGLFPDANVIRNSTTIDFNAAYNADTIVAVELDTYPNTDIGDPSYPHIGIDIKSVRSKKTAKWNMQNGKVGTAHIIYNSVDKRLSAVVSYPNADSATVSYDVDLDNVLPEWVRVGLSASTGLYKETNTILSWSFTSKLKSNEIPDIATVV

Albumin (Bos taurus), sequence (P02769 whole entry, looked up): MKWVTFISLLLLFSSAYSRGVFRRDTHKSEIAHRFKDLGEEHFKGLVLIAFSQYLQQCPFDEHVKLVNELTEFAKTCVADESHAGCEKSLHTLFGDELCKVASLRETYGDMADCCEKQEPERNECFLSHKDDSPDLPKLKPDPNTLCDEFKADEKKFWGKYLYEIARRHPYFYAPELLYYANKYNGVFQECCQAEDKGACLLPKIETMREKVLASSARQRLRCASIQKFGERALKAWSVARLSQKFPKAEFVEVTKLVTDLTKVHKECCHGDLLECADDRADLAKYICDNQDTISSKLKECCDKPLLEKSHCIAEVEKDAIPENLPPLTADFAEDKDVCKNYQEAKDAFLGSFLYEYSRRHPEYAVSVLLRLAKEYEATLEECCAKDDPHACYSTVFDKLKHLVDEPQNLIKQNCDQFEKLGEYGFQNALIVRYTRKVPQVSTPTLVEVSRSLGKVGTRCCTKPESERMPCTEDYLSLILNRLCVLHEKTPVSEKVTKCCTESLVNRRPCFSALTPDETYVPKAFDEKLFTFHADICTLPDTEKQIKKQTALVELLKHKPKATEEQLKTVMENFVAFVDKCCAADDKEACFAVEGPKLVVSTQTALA

Structure (SMILES) | composite z-score [1] | composite Z-score [2] | composite z-score [3] | composite z-score [4] | composite z-score [5] | composite z-score [6] | composite z-score [7] | composite z-score [8] | composite z-score [9] | composite z-score [10]
CC(C)N1CC=CC23O[C@@H]4C=CCCOC(=O)C4[C@H]2C(=O)N(C(C)CO)[C@@H]3C1=O (stereo not given in full) | -0.579 and 0.131 | 0.238 (inactive) and 0.848 (inactive) | -0.222 and -0.215 | 0.502 and -0.221 | 0.958 and 0.808 | 1.24 and -0.13 | 0.866 and -0.361 | 0.967 and -0.516 | -2.61 and -1.23 | 0.0938 and -1.42
COC(=O)C1=C(C)N(Cc2ccccc2)C2=C(C(C)=O)[C@H](c3ccccc3)[C@@](O)(C(=O)OC)C(=O)N2[C@@H]1c1ccccc1 | 0.695 and -0.583 | 0.124 (inactive) and 0.115 (inactive) | -0.0362 and -0.182 | -0.0907 and -0.124 | 0.301 and -0.459 | 0.275 and -0.666 | -0.209 and -0.312 | 1.17 and -1.23 | 0.564 and 0.437 | 0.365 and -0.139
O=C1C[C@]2(c3ccc([N+](=O)[O-])cc3)C(=O)N(Cc3ccccc3)c3cc(CO)ccc3[C@H]2N1C1CCCCC1 | -0.047 and -0.118 | 0.285 (inactive) and -0.0345 (inactive) | -0.0627 and 0.13 | -0.179 and 0.0118 | 0.272 and 0.439 | 0.366 and 1.14 | 0.679 and -0.627 | 0.802 and 0.377 | -0.468 and 0.393 | 0.28 and 0.772
C[N+](C)(C)CCCCCCNC(=O)[C@@H]1C[C@@H]2C(=O)N[C@@H](CCCC[N+](C)(C)C)C(=O)N2[C@@H]1c1ccc(O)cc1 | -0.595 and 0.0621 | 0.722 (inactive) and 0.318 (inactive) | -0.0918 and 0.0016 | -0.164 and -0.147 | 0.747 and 0.82 | -0.251 and 0.233 | 0.774 and 0.322 | -0.351 and 0.428 | 0.952 and 0.671 | 0.197 and 0.299
CC(C)C(=O)N[C@@H]1CCCN1C(=O)C=Cc1ccccc1 | -0.0317 | 1.05 (inactive) | 0.0271 | -0.14 | -0.0483 | 0.251 | -0.086 | 0.806 | 0.933 | 0.315
CO[C@@H]1C=CCC(=O)N2CCC[C@H]2C(=O)OC[C@H](C)C(=O)OC[C@H]1C | 0.987 | 0.392 (inactive) | -0.0077 | 0.012 | 0.403 | -0.555 | -0.795 | 0.216 | 1.01 | -0.607
C=CCN(Cc1ccccc1)C(=O)C1N(CCOCCO)C(=O)C2C(C(=O)O)C3C=CC21O3 (stereo not given) | -1.03 and 0.202 | -0.124 (inactive) and 0.217 (inactive) | -0.611 and -0.41 | -0.0984 and -0.183 | 0.903 and 0.881 | 1.33 and -1.28 | 1.24 and -0.375 | -0.604 and -0.238 | -3.42 and -2.87 | -1.05 and -0.374
CCCCN1CC=CC23O[C@@H]4C=CCCOC(=O)C4[C@H]2C(=O)N(C(C)CO)[C@@H]3C1=O (stereo not given in full) | -0.12 and -0.441 | -0.238 (inactive) and -0.166 (inactive) | -0.222 and -0.0647 | -0.21 and -0.147 | 0.837 and 0.777 | 0.462 and 0.472 | 0.216 and 0.436 | 0.206 and -0.0241 | 0.375 and -0.0584 | -1.63 and 0.0212
CCCNC(=O)OC[C@H]1O[C@H](CCON=C(C)CCN2CCc3nc(-c4ccccc4)c(-c4ccccc4)cc3C2)C=C[C@@H]1Oc1ccc(OC)cc1 | 0.216 | 0.126 (inactive) | 0.0179 | -0.108 | -0.0398 | 0.73 | 0.354 | 0.389 | -0.273 | 0.472
C[C@@H]1CN2[C@@H](CC[C@@H](C)[C@@H]2c2ccc(Br)cc2)C(=O)O1 | -0.66 and 0.877 | -0.139 (inactive) and 0.204 (inactive) | 0.0357 and -0.0363 | -0.0515 and -0.221 | -0.366 and -0.303 | -0.513 and 0.437 | 0.39 and 0.146 | -1.57 and 0.0639 | 0.261 and 0.559 | -0.0782 and -0.252
Cc1ccc(S(=O)(=O)N[C@H]2COC(=O)[C@@H](C)COC(=O)[C@H](C)NC(=O)CC=C[C@H]2C)cc1 | -0.965 | 1.17 (inactive) | -0.0931 | -0.14 | -0.338 | -0.49 | -0.34 | 0.122 | 0.954 | -0.681
C=CCN(C(=O)C1N(CCCCCCO)C(=O)C2C(C(=O)O)C3C=CC21O3)c1ccc(OC)cc1 (stereo not given) | -0.547 and -1.14 | -0.344 (inactive) and -0.542 (inactive) | -0.577 and -0.287 | -0.0345 and -0.0148 | 0.981 and 0.391 | 3.24 and 2.93 | 1.44 and 0.066 | -0.931 and -2.13 | -2.65 and -2.43 | -0.941 and -2.04
CO[C@H]1COC(=O)CC=C[C@H](C)[C@H](OC)COC(=O)[C@@H](C)COC(=O)CC=C[C@@H]1C | -0.774 and -0.721 | 0.606 (inactive) and -0.054 (inactive) | -0.0984 and -0.0932 | -0.153 and -0.14 | -0.173 and -0.455 | -0.315 and -0.798 | -0.497 and -0.561 | 0.467 and 0.0015 | 1.16 and 0.85 | -0.413 and -1.52
CO[C@H]1COC(=O)[C@H](C)NC(=O)CC=C[C@@H](C)[C@H](OC)COC(=O)CC=C[C@@H]1C | -0.956 | 0.536 (inactive) | -0.0716 | -0.161 | -0.719 | -0.705 | -0.796 | -0.25 | 1.49 | -1.85
C=CCN(CCCC)C(=O)C(c1cccs1)N(CCOCCO)C(=O)/C=C\C(=O)O (stereo not given) | -0.717 and 0.789 | -0.67 (inactive) and -0.0169 (inactive) | -0.362 and -0.189 | -0.14 and -0.115 | 0.916 and 0.734 | 0.0303 and 1.6 | -0.672 and 0.9 | -1.2 and -0.24 | -1.6 and -0.769 | -2.03 and -0.878
O=C1NC(=O)C2C1C=CC(C(O)c1ccc([N+](=O)[O-])cc1)N2Nc1ccc(Cl)cc1Cl (stereo not given) | 0.933 and 0.732 | -0.35 (inactive) and -0.195 (inactive) | 0.0597 and 0.133 | 0.0454 and 0.153 | 0.483 and 0.751 | 2.95 and 2.03 | 0.673 and 1.28 | 0.415 and 0.584 | -0.532 and -0.0926 | 0.738 and 0.461
